Reference: PubChem BioAssay (EPA / NIEHS)
The source made the active and inactive calls. Rule for the calls: active = hit-call score of the fitted dose curve at least 0.9, where 1 is the maximum; inactive = score below 0.9.

read-out: growth arrest and DNA damage 45 (GADD45A), GADD45A (gene 1647); test: LTEA_HepaRG_GADD45A: Life Technologies and Expression Analysis (LTEA) Assay for growth arrest and DNA damage 45 (GADD45A) using HepaRG (AID 2283458); settings: mRNA level, 48 h; actives raise or lower the signal
Description: LTEA_HepaRG is a cell based, multiplexed-readout assay that uses HepaRG, a human liver cell line, with measurements taken at 48 hours after chemical dosing on a 96-well plate.LTEA_HepaRG_GADD45A is one of 102 assay component(s) measured in the LTEA HepaRG cell culture assay. It is a marker of Oxidative Stress.Data from the assay component LTEA_HepaRG_GADD45A was analyzed into 1 endpoint. This assay endpoint, LTEA_HepaRG_GADD45A, was analyzed with bidirectional fitting relative to DMSO as the negative control and baseline of activity. Using a type of inducible reporter, measures of mRNA induction for gain or loss-of-signal activity can be used to understand regulation of transcription factor activity. To generalize the intended target to other relatable targets, this assay endpoint is annotated to the cell cycle intended target family, where the subfamily is Oxidative Stress.
A total of 1060 chemcials from the ToxCast library were tested in eight-point concentration-response experiments. Cell culture and cytotoxicity assays were conducted at Thermo Fisher Scientific's Custom Services facility (Madison, WI). A single lot of human HepaRG cells (Thermo Fisher Scientific, Frederick, MD) was used for the cell culture experiments. 96-well format collagen type I coated plates of human HepaRG cells were prepared using established methods. Briefly, cryopreserved HepaRG cells were thawed, plated at a density of approximately 100,000 cells/well in HepaRG Thaw, Plate, and General Purpose media (HPRG770, Thermo Fisher Scientific), and incubated for 48 hours. 0.5% DMSO was selected as vehicle control to balance the requisite need of DMSO in HepaRG cultures to maintain differentiation (for example, baseline metabolism, proportions of hepatocytes vs. cholangiocytes), while enabling further hepatic receptor pathway activation (for example, PXR and CAR) in response to chemical exposure. 48 hours after plating, the culture medium was replaced with HepaRG Serum-Free Incudtion Media. Cells were exposed to each test chemical in duplicate and maintained in CO2 incubators for another 48 hours. Chemical plates were thawed to room temperature and 200x concentrations of treatment groups were prepared. 8-point conentration-reponse curves were made with the highest exposure at 100 uM, followed by half-log dilutions, all in 0.5% DMSO. Each test plate contained variouse controls, induction positive controls (1mM phenobarbital), cytotoxicity positive controls ([…] aflatoxin B1), vehicle controls (0.5% DMSO), and total lysis controls (0.5% DMSO). Cell morphology images were taken using an Essen IncuCyte FLR automated microscope, with six 96-well plates imaged in about 24 minutes. Images were captured and exported and JPEG files. Spent culture media was transfered to black-well plates for the LDH assay, and remaining media was sorted at -80 C for later use. Cells were treated with RLT buffer and frozen until shipped for gene expression analysis. Total RNA was isolated from the cell suspension in 75 uL of Buffer RLT (Qiagen, Germantown, MD 20874) by Quintiles/Expression Analysis (Durham, NC) using a custom isolation procedure. Total RNA from each plate well was transferred to a preamplification plate. Fluidigm's 96.96 Dynamic ArrayTM (Fluidigm, Amsterdam, the Netherlands) technology was used for gene expression analyses by quantitative reverse transcription polymerase chain reaction (qRT-PCR, performed by Quintiles/Expression Analysis, Durham, NC)89. Standard TaqManTM Assays (Applied Biosystems/ThermoFisher Scientific, Foster City, CA) were used to assess the expression of 93 genes selected based on their selectivity and sensitivity to important hepatic receptors known to be modulated by environmental chemicals; importance in human hepatocyte functionality; and hepatotoxicity. […]

Compound	outcome	AC50
CCCCC(CC)C(=O)O (stereo unspecified)	inactive	–
CS(=O)(=O)c1ccc([C@@H](CC2CCCC2)C(=O)Nc2cnccn2)cc1Cl	–	9.92 µM (active)
O=C(CCCN1CCC(O)(c2ccc(Cl)cc2)CC1)c1ccc(F)cc1	–	75 µM (active)
CCCCCCCCCCCCCCC	inactive	–
N=C(N)c1ccc(OCCCCCOc2ccc(C(=N)N)cc2)cc1	–	4.21 µM (active)
CCCCCCCCCCCCOS(=O)(=O)O	inactive	–
O=C(c1ccccc1)c1ccccc1	inactive	–
CN(Cc1cnc2nc(N)nc(N)c2n1)c1ccc(C(=O)N[C@@H](CCC(=O)O)C(=O)O)cc1	inactive	–
O=C1NS(=O)(=O)c2ccccc21	inactive	–
CN(C)CCOC(c1ccccc1)c1ccccc1	inactive	–
CC(=O)Nc1ccc(O)cc1	inactive	–
Cc1[nH]nc2c1N=C(c1ccccc1Cl)c1cc([N+](=O)[O-])ccc1N2	–	88.8 µM (active)
CCCCc1oc2ccccc2c1C(=O)c1cc(I)c(OCCN(CC)CC)c(I)c1	–	59.1 µM (active)
CCC(C)c1ccccc1O (stereo unspecified)	inactive	–
OCC(CO)(CBr)CBr	inactive	–
CCCCC=O	inactive	–
